PubChem BioAssay (EPA / NIEHS)
Calls of active or inactive are those of the source. The calls were made as follows: active = hit-call score of the fitted dose curve at least 0.9, where 1 is the maximum; inactive = score below 0.9.

Key:
[1] = CEETOX_H295R_PROG: CeeTox H295R High-throughput Steroidogenesis Assay for Progesterone (PROG) (AID 2283442); details: actives raise or lower the signal;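 as to AC50: human H295R adrenal cells primed with 10 µM forskolin before dosing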
Procedure, shortened: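 Progesterone read-out: HPLC-MS/MS on MTBE extracts of conditioned medium after 48 h chemical exposure of forskolin-primed (10 uM, 48 h) H295R cells. Gain or loss of signal was fitted relative to DMSO baseline.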

[2] = read-out: Fatty acid synthase (Homo sapiens) (UniProt P49327); assay: LTEA_HepaRG_FASN: Life Technologies and Expression Analysis (LTEA) Assay for Fatty Acid Synthase (FASN) using HepaRG (AID 2283448); details: mRNA level, 48 h; actives raise or lower the signal;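 as to AC50: differentiated human HepaRG liver cells in serum-free induction medium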
Procedure, shortened: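 FASN transcript measured by TaqMan qRT-PCR, normalised to three housekeeping genes, after 48 h chemical exposure of HepaRG cells. Eight-point half-log series from 100 uM in 0.5% DMSO, duplicates; gain or loss fitted against vehicle.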

[3] = read-out: Cyclin Dependent Kinase Inhibitor 1A (CDKN1A), CDKN1A (gene 1026); assay: LTEA_HepaRG_CDKN1A: Life Technologies and Expression Analysis (LTEA) Assay for Cyclin Dependent Kinase Inhibitor 1A (CDKN1A) using HepaRG (AID 2283450); details: mRNA level, 48 h; actives raise or lower the signal
Procedure, shortened: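 HepaRG, 48 h dosing, 8-pt half-log series from 100 uM top, 0.5% DMSO vehicle, duplicates. Readout: TaqMan qRT-PCR of CDKN1A transcript, housekeeping-normalized (ACTB, GAPDH, POLR2A). Up/down curve fit relative to DMSO.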

[4] = read-out: Cyclin D1 (CCND1), CCND1 (gene 595); assay: LTEA_HepaRG_CCND1: Life Technologies and Expression Analysis (LTEA) Assay for Cyclin D1 (CCND1) using HepaRG (AID 2283451); details: mRNA level, 48 h; actives raise or lower the signal;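 as to AC50: differentiated human HepaRG liver cells in serum-free induction medium; TaqMan qRT-PCR transcript level normalised to ACTB GAPDH and POLR2A housekeeping genes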
Procedure, shortened: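 qRT-PCR (Fluidigm 96.96 array) read-out of transcript level, housekeeping-normalized (ACTB/GAPDH/POLR2A). HepaRG cells, 48 h chemical exposure, 8-point half-log series from 100 uM, 0.5% DMSO vehicle; gain or loss relative to DMSO baseline.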

[5] = read-out: catalase (CAT), CAT (gene 847); assay: LTEA_HepaRG_CAT: Life Technologies and Expression Analysis (LTEA) Assay for catalase (CAT) using HepaRG (AID 2283452); details: mRNA level, 48 h; actives raise or lower the signal
Procedure, shortened: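 HepaRG cells in serum-free induction medium, 0.5% DMSO vehicle, exposed 48 h in duplicate over 8 half-log concentrations from 100 uM. CAT mRNA measured by qRT-PCR, normalized to ACTB, GAPDH, POLR2A; bidirectional fit versus DMSO.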

[6] = read-out: flavin-containing dimethylaniline monooxygenases 3 (FMO3), FMO3 (gene 2328); assay: LTEA_HepaRG_FMO3: Life Technologies and Expression Analysis (LTEA) Assay for flavin-containing dimethylaniline monooxygenases 3 (FMO3) using HepaRG (AID 2283453); details: mRNA level, 48 h; actives raise or lower the signal;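 as to AC50: differentiated human HepaRG liver cells in serum-free induction medium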
Procedure, shortened: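 FMO3 transcript quantified by TaqMan qRT-PCR against three housekeeping genes after 48 h chemical exposure of HepaRG cells. Eight-point half-log series, top 100 uM, 0.5% DMSO vehicle; phenobarbital 1mM induction control; up- or down-regulation fitted.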

[7] = read-out: Cytochrome P450 (CYP1A1), CYP1A1 (gene 1543); assay: LTEA_HepaRG_CYP1A1: Life Technologies and Expression Analysis (LTEA) Assay for Cytochrome P450 (CYP1A1) using HepaRG (AID 2283454); details: mRNA level, 48 h; actives raise or lower the signal
Procedure, shortened: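 qRT-PCR read-out: CYP1A1 transcript normalized to three housekeeping genes, fitted bidirectionally against 0.5% DMSO vehicle baseline. Human HepaRG cells, 48 h chemical exposure, 8-point half-log series topping at 100 uM.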

[8] = read-out: Forkhead box O1 (FOXO1), FOXO1 (gene 2308); assay: LTEA_HepaRG_FOXO1: Life Technologies and Expression Analysis (LTEA) Assay for Forkhead box O1 (FOXO1) using HepaRG (AID 2283456); details: mRNA level, 48 h; actives raise or lower the signal
Procedure, shortened: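 HepaRG, 48 h exposure, 8-pt half-log series from 100 uM in 0.5% DMSO, duplicates; Fluidigm qRT-PCR mRNA, housekeeping-normalised; bidirectional fit vs DMSO baseline.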

[9] = read-out: growth arrest and DNA damage 45 (GADD45A), GADD45A (gene 1647); assay: LTEA_HepaRG_GADD45A: Life Technologies and Expression Analysis (LTEA) Assay for growth arrest and DNA damage 45 (GADD45A) using HepaRG (AID 2283458); details: mRNA level, 48 h; actives raise or lower the signal
Procedure, shortened: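 GADD45A expression was measured by TaqMan qRT-PCR against three housekeeping genes (ACTB, GAPDH, POLR2A) after 48 h treatment of HepaRG cells. Eight-point half-log series up to 100 uM in 0.5% DMSO, run in duplicate.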

[10] = read-out: Forkhead box O3 (FOXO3), FOXO3 (gene 2309); assay: LTEA_HepaRG_FOXO3: Life Technologies and Expression Analysis (LTEA) Assay for Forkhead box O3 (FOXO3) using HepaRG (AID 2283459); details: mRNA level, 48 h; actives raise or lower the signal
Procedure, shortened: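 qRT-PCR readout of FOXO3 transcript, normalized to three housekeeping genes (ACTB, GAPDH, POLR2A); gain or loss fitted against 0.5% DMSO vehicle. HepaRG cells, 48 h chemical exposure, 8-point half-log series, top 100 uM.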

[11] = read-out: ABC Transporter (ABCB1), ABCB1 (gene 5243); assay: LTEA_HepaRG_ABCB1: Life Technologies and Expression Analysis (LTEA) Assay for ABC Transporter (ABCB1) using HepaRG (AID 2283460); details: mRNA level, 48 h; actives raise or lower the signal
Procedure, shortened: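 HepaRG, 48 h exposure, 8-pt half-log series from 100 uM, 0.5% DMSO vehicle, duplicates. Readout: ABCB1 transcript by Fluidigm TaqMan qRT-PCR, housekeeping-normalized; bidirectional curve fit vs DMSO baseline.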

[12] = read-out: ABC Transporter (ABCC3), ABCC3 (gene 8714); assay: LTEA_HepaRG_ABCC3: Life Technologies and Expression Analysis (LTEA) Assay for ABC Transporter (ABCC3) using HepaRG (AID 2283462); details: mRNA level, 48 h; actives raise or lower the signal
Procedure, shortened: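 qRT-PCR read-out of ABCC3 transcript, normalized to three housekeeping genes (ACTB, GAPDH, POLR2A), after 48 h chemical exposure of human HepaRG cells. Eight half-log concentrations, highest 100 uM, in 0.5% DMSO; gain or loss fitted relative to DMSO baseline.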

[13] = read-out: ABC Transporter (ABCB11), ABCB11 (gene 8647); assay: LTEA_HepaRG_ABCB11: Life Technologies and Expression Analysis (LTEA) Assay for ABC Transporter (ABCB11) using HepaRG (AID 2283463); details: mRNA level, 48 h; actives raise or lower the signal
Procedure, shortened: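 HepaRG, 48 h exposure, 8-pt half-log CRC top 100 uM, 0.5% DMSO vehicle, duplicates. Readout: TaqMan qRT-PCR of ABCB11 mRNA, housekeeping-normalized (ACTB/GAPDH/POLR2A). Bidirectional fit vs DMSO baseline.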

[14] = read-out: ABC Transporter (ABCC2), ABCC2 (gene 1244); assay: LTEA_HepaRG_ABCC2: Life Technologies and Expression Analysis (LTEA) Assay for ABC Transporter (ABCC2) using HepaRG (AID 2283464); details: mRNA level, 48 h; actives raise or lower the signal
Procedure, shortened: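 qRT-PCR (TaqMan, Fluidigm array) read-out of ABCC2 mRNA, normalized to three housekeeping genes. Differentiated HepaRG cells were treated 48 h in serum-free induction medium with 8-point half-log series from 100 uM in 0.5% DMSO; curves fitted bidirectionally relative to DMSO.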

[15] = read-out: Broad substrate specificity ATP-binding cassette transporter ABCG2 (Homo sapiens) (UniProt Q9UNQ0); assay: LTEA_HepaRG_ABCG2: Life Technologies and Expression Analysis (LTEA) Assay for ABC Transporter (ABCG2) using HepaRG (AID 2283465); details: mRNA level, 48 h; actives raise or lower the signal
Procedure, shortened: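 HepaRG, 48 h exposure, 8-pt half-log series from 100 uM, 0.5% DMSO vehicle, duplicates. Readout: ABCG2 transcript by qRT-PCR (Fluidigm array), housekeeping-normalized; bidirectional curve fit relative to DMSO baseline.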

[16] = read-out: Tumor necrosis factor receptor superfamily member 6 (Homo sapiens) (UniProt P25445); assay: LTEA_HepaRG_FAS: Life Technologies and Expression Analysis (LTEA) Assay for Fas cell surface death receptor (FAS) using HepaRG (AID 2283447); details: mRNA level, 48 h; actives raise or lower the signal
Procedure, shortened: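 Differentiated HepaRG cells in serum-free induction medium were exposed 48 h to 8 half-log concentrations up to 100 uM in 0.5% DMSO, in duplicate. FAS mRNA was measured by qRT-PCR normalised to ACTB, GAPDH and POLR2A; bidirectional fit versus DMSO.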

[17] = read-out: Cyclin D2 (CCND2), CCND2 (gene 894); assay: LTEA_HepaRG_CCND2: Life Technologies and Expression Analysis (LTEA) Assay for Cyclin D2 (CCND2) using HepaRG (AID 2283449); details: mRNA level, 48 h; actives raise or lower the signal;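 also: CCND2 transcript measured by TaqMan qRT-PCR and normalised to three housekeeping genes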
Procedure, shortened: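 HepaRG, 48 h dosing, 8-pt half-log curve from 100 uM, 0.5% DMSO; duplicate wells. Readout: CCND2 transcript by microfluidic qRT-PCR, housekeeping-normalised; bidirectional fit vs DMSO baseline.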

[18] = read-out: CFLAR gene, CFLAR (gene 8837); assay: LTEA_HepaRG_CFLAR: Life Technologies and Expression Analysis (LTEA) Assay for CFLAR gene using HepaRG (AID 2283455); details: mRNA level, 48 h; actives raise or lower the signal
Procedure, shortened: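 qRT-PCR read-out (Fluidigm/TaqMan) of CFLAR mRNA, normalized to three housekeeping genes, in differentiated human HepaRG cells after 48 h chemical exposure; 8-point half-log series from 100 uM in 0.5% DMSO; bidirectional curve fitting versus DMSO.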

[19] = read-out: growth arrest and DNA damage 45 (GADD45B), GADD45B (gene 4616); assay: LTEA_HepaRG_GADD45B: Life Technologies and Expression Analysis (LTEA) Assay for growth arrest and DNA damage 45 (GADD45B) using HepaRG (AID 2283461); details: mRNA level, 48 h; actives raise or lower the signal
Procedure, shortened: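 qRT-PCR read-out (Fluidigm TaqMan, housekeeping-normalized) of mRNA change in human HepaRG cells after 48 h chemical exposure; 8-point curve, top 100 uM, half-log steps, 0.5% DMSO vehicle; gain or loss fitted relative to DMSO baseline.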

[20] = CEETOX_H295R_TESTO: CeeTox H295R High-throughput Steroidogenesis Assay for Testosterone (TESTO) (AID 2283457); details: actives raise or lower the signal
Procedure, shortened: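 Readout: testosterone quantified by HPLC-MS/MS (C18, ESI positive) after MTBE liquid-liquid extraction of culture medium. Cells were H295R, 48 h chemical exposure per OECD 456 with modifications. Gain or loss of signal fitted relative to DMSO.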

Measured: AC50

Chain of Broad substrate specificity ATP-binding cassette transporter ABCG2 (Homo sapiens) (Q9UNQ0 whole entry, looked up): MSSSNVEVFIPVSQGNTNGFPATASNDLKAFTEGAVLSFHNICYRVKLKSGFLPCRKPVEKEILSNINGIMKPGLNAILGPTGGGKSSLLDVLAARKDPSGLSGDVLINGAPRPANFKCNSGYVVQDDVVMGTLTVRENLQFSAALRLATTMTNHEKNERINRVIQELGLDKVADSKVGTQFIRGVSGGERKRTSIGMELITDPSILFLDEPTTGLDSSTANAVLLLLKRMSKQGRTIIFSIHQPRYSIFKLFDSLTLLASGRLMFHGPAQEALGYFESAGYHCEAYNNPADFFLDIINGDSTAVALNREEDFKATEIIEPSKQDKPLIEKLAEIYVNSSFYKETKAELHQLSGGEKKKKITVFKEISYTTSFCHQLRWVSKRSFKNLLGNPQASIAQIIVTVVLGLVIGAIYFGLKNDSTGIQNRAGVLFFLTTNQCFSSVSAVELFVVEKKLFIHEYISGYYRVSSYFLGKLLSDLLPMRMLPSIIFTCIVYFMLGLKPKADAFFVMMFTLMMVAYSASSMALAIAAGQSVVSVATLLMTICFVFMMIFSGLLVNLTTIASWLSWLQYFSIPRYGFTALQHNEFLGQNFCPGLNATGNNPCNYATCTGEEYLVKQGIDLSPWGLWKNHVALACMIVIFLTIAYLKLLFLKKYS
Chain of Fatty acid synthase (Homo sapiens) (P49327 whole entry, looked up): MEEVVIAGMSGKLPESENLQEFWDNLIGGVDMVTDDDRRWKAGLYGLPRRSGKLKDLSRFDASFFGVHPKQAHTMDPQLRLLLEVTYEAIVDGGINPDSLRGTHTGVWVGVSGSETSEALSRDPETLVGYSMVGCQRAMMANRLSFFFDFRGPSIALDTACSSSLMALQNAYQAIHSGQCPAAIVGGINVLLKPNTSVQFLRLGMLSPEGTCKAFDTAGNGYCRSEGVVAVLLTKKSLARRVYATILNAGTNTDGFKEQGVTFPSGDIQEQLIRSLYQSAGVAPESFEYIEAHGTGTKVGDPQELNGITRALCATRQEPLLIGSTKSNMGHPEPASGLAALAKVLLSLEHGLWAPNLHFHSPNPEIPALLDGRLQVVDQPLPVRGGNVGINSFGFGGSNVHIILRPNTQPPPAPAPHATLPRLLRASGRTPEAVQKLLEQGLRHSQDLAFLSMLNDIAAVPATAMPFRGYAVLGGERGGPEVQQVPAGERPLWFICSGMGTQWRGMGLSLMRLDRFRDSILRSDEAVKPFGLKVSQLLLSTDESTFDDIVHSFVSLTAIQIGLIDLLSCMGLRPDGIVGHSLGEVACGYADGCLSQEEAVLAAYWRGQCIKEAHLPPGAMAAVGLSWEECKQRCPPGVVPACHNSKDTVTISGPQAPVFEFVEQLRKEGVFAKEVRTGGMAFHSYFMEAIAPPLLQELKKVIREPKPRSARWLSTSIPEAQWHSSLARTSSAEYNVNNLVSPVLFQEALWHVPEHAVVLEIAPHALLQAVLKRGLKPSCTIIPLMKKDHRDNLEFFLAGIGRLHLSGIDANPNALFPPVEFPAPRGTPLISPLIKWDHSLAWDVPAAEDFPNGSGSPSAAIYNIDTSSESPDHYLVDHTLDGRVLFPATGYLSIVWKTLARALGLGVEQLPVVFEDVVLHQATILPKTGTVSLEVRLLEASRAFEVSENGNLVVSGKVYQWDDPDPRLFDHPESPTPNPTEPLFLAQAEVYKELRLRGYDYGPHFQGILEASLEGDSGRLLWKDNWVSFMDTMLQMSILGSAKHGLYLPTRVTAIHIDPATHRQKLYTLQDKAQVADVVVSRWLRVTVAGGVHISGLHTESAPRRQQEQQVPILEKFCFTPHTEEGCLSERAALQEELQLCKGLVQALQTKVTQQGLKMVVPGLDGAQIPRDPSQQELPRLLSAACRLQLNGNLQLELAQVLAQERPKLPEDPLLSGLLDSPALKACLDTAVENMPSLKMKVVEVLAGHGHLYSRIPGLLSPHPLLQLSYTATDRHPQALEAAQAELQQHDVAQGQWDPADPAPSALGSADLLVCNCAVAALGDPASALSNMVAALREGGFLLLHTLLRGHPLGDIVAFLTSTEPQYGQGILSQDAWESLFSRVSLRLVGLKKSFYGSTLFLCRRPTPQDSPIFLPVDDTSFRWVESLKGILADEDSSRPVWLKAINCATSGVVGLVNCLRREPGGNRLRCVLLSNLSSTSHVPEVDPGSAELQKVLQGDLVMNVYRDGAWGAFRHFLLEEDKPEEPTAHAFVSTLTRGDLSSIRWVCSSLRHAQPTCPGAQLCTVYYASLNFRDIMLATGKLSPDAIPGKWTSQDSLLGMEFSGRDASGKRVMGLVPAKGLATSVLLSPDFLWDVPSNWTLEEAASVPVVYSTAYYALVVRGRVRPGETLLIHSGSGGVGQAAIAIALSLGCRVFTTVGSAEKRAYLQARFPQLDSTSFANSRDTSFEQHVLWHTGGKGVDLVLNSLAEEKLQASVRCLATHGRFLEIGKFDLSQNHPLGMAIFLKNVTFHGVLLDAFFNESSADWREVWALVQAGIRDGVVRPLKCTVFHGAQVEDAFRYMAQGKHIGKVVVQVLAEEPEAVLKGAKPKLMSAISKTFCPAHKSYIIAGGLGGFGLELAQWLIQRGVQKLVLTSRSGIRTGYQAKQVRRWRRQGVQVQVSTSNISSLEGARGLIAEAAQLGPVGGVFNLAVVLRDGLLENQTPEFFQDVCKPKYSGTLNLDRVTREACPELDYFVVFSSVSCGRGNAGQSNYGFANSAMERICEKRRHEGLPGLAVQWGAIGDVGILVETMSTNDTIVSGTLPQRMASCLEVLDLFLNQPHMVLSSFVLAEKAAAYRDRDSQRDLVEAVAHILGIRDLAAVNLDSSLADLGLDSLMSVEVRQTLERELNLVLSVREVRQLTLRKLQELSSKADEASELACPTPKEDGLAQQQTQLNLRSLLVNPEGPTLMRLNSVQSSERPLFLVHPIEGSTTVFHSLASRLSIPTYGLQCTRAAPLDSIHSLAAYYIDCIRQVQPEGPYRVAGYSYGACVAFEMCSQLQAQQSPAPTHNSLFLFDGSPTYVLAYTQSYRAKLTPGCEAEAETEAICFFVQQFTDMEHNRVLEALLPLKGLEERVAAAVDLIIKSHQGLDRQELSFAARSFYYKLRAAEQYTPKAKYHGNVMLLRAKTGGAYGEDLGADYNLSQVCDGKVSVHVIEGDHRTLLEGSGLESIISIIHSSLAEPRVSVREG

CCOc1nc(C(Cl)(Cl)Cl)ns1
inactive: [1] | [2] | [3] | [5] | [12] | [14]
active: [4] 1.18 µM | [6] 0.644 µM | [7] 1.44 µM | [8] 1 µM | [9] 1.49 µM | [10] 0.967 µM | [11] 1.05 µM | [13] 1.08 µM | [15] 1.29 µM

CCN(CC)C(=O)C(C)Oc1cccc2ccccc12 (centres undefined)
inactive: [1] | [16] | [2] | [17] | [3] | [4] | [18] | [8] | [9] | [19] | [12] | [14]
active: [5] 81.2 µM | [6] 82.9 µM | [7] 36.9 µM | [13] 50 µM | [15] 50 µM

CCC(C)n1c(=O)[nH]c(C)c(Br)c1=O (centres undefined)
active: [2] 14.1 µM | [4] 27.6 µM | [5] 40.4 µM | [6] 29 µM | [7] 5.11 µM | [19] 28.5 µM | [13] 30 µM
inactive: [1] | [16] | [17] | [3] | [8] | [9] | [12] | [14] | [15]

CC1(C)CCC(=Cc2ccc(Cl)cc2)C1(O)Cn1cncn1 (centres undefined)
inactive: [16] | [3] | [4] | [5] | [6] | [8] | [20] | [9] | [10] | [12] | [13] | [14] | [15]
active: [1] 0.716 µM | [2] 6.85 µM | [7] 11.2 µM
